# Shown are actives, neighbours in structure and some others; about 12% of the full set was active somewhere.
# Gal4-VP16 FLuc = VP16 counterscreen qHTS for inhibitors of ROR gamma transcriptional activity. Drosophila S2 Gal4-VP16 UAS-luciferase, luminescence, 20 h. Potency, µM (highest dose often 53.6 µM), for inactives: top-dose activity, negative = inhibition, usual class: inhibitors. 310,000 compounds, 3.5% hits;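 note: Gal4-VP16 expression switched on by copper sulfate through the metallothionein promoter; nearly all actives have a fitted effect of over 50% in size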
# ALDH1A1 inh = qHTS Assay for Inhibitors of Aldehyde Dehydrogenase 1 (ALDH1A1); Aldehyde dehydrogenase 1A1 (Homo sapiens), P00352; Potency, µM (series often up to 75.3 µM), for inactives: at the top dose activity, negative = inhibition, hits mostly inhibitors; 220,000 compounds, 7.3% hits; Purified ALDH1A1, NADH fluorescence, propionaldehyde substrate; active = well fitted inhibition curve with a large enough effect, not every such curve was filed as active; inconclusive = small, poorly fitted or top-dose-only effect, or another doubt; inactive = no such curve, though single readings can be large or run the other way;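 note: plate controls were no enzyme wells and a reference inhibitor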
# PLK1 PBD block = qHTS for Inhibitors of PLK1-PDB (polo-like kinase 1 - polo-box domain): Primary Screen; Serine/threonine-protein kinase PLK1 (Homo sapiens), P53350; Plk1 PBD binding of FITC phosphopeptide, fluorescence polarization; Potency, µM, for inactives: max response, negative = inhibition, hits mostly inhibitors; 360,000 compounds, 2.8% hits; note: series mostly up to about 57 µM; nearly all actives have a fitted effect of over 65% in size
# Sfp inh = qHTS Assay for Inhibitors of Bacillus subtilis Sfp phosphopantetheinyl transferase (PPTase). 4'-phosphopantetheinyl transferase ffp (Bacillus subtilis), Q9F4F7. Biochemical Sfp PPTase activity, qHTS. Potency, µM, for inactives: largest response in the series, negative = inhibition, most hits filed as inhibitors. 310,000 compounds, 3.5% hits. AID 1490, 2009;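 note: the enzyme is Sfp with the accession as filed and its product quenches rhodamine fluorescence; 0% = enzyme reaction without inhibitor and -100% = no enzyme wells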
#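 Sfp 15 nM + cpd, 15 min RT; start w/ rhodamine-CoA 5 uM, BHQ-2-YbbR 12.5 uM (final); 50 mM Hepes pH 7.6, 10 mM MgCl2, 0.01% NP-40, 0.01% BSA; read 525/598 nm at 0 and 30 min.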
# RORg inh = qHTS for inhibitors of ROR gamma transcriptional activity. Nuclear receptor ROR-gamma (Mus musculus), P51450. Drosophila S2 Gal4-RORgamma UAS-luciferase reporter, 20 h. Potency, µM (doses to about 53.6 µM), without a hit: at the top dose activity change, negative = inhibition, actives largely listed as inhibitors. 310,000 compounds, 5.4% hits. AID 2551, 2010; note: nearly all actives have a fitted effect of over 60% in size
# Target sequence (P51450 whole entry, looked up, the tested form may be a part): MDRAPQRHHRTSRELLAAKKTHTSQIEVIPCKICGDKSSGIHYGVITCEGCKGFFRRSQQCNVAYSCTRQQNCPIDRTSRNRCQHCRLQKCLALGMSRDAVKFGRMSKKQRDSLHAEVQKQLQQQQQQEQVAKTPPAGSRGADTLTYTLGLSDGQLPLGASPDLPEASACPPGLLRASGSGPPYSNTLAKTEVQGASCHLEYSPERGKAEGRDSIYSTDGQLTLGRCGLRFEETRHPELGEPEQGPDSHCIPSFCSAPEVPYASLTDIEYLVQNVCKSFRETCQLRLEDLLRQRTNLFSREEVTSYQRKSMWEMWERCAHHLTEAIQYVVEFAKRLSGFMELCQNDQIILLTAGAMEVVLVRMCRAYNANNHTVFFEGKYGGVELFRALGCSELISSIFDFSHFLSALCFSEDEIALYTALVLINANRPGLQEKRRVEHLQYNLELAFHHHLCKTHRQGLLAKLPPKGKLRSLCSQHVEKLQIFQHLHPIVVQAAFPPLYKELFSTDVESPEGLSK
#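 Compounds are pin-transferred onto Drosophila Schneider cells expressing a copper-inducible Gal4–ROR gamma transactivation domain fusion. After 1 hr, copper sulfate is added to 700 uM final; luciferase is read 20 hr later.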
# Numbers without * were called inactive; ? = inconclusive; . = not tested or not shown; [ ] = another dose, or the depositor's remark. Unless noted, calls come from the whole dose curve; as a rule, active = well fitted curve in the direction sought with a large enough effect; inconclusive = small, poorly fitted or top-dose-only effect, or another doubt; inactive = no such curve, though single readings can be large; an effect the other way counts as inactive or inconclusive. Unless noted, % is set by controls: 0 for no effect and ±100 for the full control effect; potency is the fitted concentration of half-maximal effect.
SMILES,Gal4-VP16 FLuc,ALDH1A1 inh,PLK1 PBD block,Sfp inh,RORg inh
COc1ccc(-c2cc(C(=O)Nc3cc(C)nn3-c3ccccc3)no2)cc1OC,-14.0%[10 µM],-2.3%,37.7µM*,20.9%,12.7%
Cc1ccc2c(c1)/C(=C/c1ccccc1)C(=O)N2,-2.9%,.,-16.0%,-9.0%,5.9%
S=C1NC(c2cccs2)=CC(c2ccc(Br)cc2)N1 (stereo not drawn),3.98µM*,0.398µM*,?,-20.9%,3.55µM*
CC(=O)O[C@@H]1C[C@H]2C(C)(C)C(=O)C=C[C@]2(C)[C@H]2CC[C@@]3(C)[C@H](c4ccoc4)OC(=O)[C@H]4O[C@]43[C@@]21C,-10.7%,-8.8%,-12.0%,-6.5%,?
O=C(CNC(=O)/C=C/c1ccco1)N=Nc1c(O)[nH]c2ccccc12,-11.2%,.,?,20µM*,3.6%
Cc1nc(SCC(=O)c2cc(C)n(C3CC3)c2C)c2ccccc2n1,.,.,-3.1%,.,.
CCOC(=O)c1cc(-c2ccccc2)nn1CC1CC(c2cccnc2)=NO1 (stereo not drawn),.,.,1.9%,.,.
O=C(N/N=C/c1ccccc1[N+](=O)[O-])c1cccs1,4.8%,.,-3.1%,7.7%,11.5%
CC(C)N(C)c1ncnc2c1ncn2[C@H]1CN(Cc2ccc(F)cc2)C[C@@H](CO)O1,.,.,0.2%,.,.
O=c1c(-c2cc(F)cc(F)c2)nc2cnc(N3CCNCC3)nc2n1CCc1ccccc1,-5.1%,?,.,?,1.3%
COCCNC(=O)C1CCCN(C(=O)c2ccc3ccccc3n2)CC1 (stereo not drawn),.,.,-10.0%,.,.
O=C([C@H](O)c1ccccc1)N1CCC[C@H]1CO,-5.1%,8.6%,-4.5%,9.7%,-4.4%
O=C1c2ccccc2C(=O)N1CCc1ccccc1,.,.,26.7µM*,.,.
COc1cc(NC(=O)C2CCCN(S(=O)(=O)c3cccc4nsnc34)C2)cc(OC)c1 (stereo not drawn),-9.5%,-2.6%,?,6.9%,?
CN(C)c1ncnc2ccc(-c3ccccc3C(F)(F)F)cc12,-9.3%,?,.,-8.7%,-7.1%
Clc1cccc(Cl)c1CNc1ccc(N2CCCC2)cc1,-5.0%,15.8µM*,?,?,-10.3%
Cc1sc(N/N=C/c2ccco2)nc1-c1ccccc1,?,-1.2%,-5.9%,-3.5%,11.2µM*
COc1ccc(OC)c(C(C)NC(=O)Nc2cccc(C(C)=O)c2)c1 (stereo not drawn),2.7%,11.2µM*,-5.5%,-7.2%,12.1%
Cc1cc(/C=N/Nc2ncnc(N)c2[N+](=O)[O-])c(C)n1-c1ccccc1,6.31µM*,.,1.2%,?,6.31µM*
Cc1ccc(S(=O)(=O)N[C@H]2COC(=O)[C@H](C)COC(=O)C/C=C\[C@H]2C)cc1,1.3%[10 µM],11.4%[13.5 µM],.,-4.9%,11.3%[10 µM]
COc1ccc(C(O)c2nc(-c3ccc(F)c(Cl)c3)cs2)cc1 (stereo not drawn),.,.,-1.9%,.,.
Cc1cc(-c2nn(-c3ccccc3F)cc2CNCCc2cnc[nH]2)c(C)s1,-20.2%,14.1µM*,-1.5%,-18.9%,-22.7%
CCC(=O)NNC(=S)NC(=O)c1ccc(C)cc1,17.8µM*,20µM*,?,56.2µM*,3.16µM*
COc1ccc(/C=N/NC(=O)c2ccncc2)cc1CSc1nc2ccccc2s1,6.31µM*,?,-5.2%,-13.3%,7.08µM*
O=c1c2cc(N3CCOCC3)ccc2[nH]c(=S)n1CCCN1CCCC1,-2.8%,?,-3.2%,3.6%,5.5%
SMILES,Gal4-VP16 FLuc,ALDH1A1 inh,PLK1 PBD block,Sfp inh,RORg inh
CC(=O)OC1C(=O)[C@@]2(C)C(O)CC3OC[C@]3(OC(C)=O)C2C(OC(=O)c2ccccc2)[C@]2(O)CC(OC(=O)C(O)C(NC(=O)c3ccccc3)c3ccccc3)C(C)=C1C2(C)C (stereo partly drawn),-6.9%,3.8%,.,-43.5%,?
NS(=O)(=O)c1ccc(CNS(=O)(=O)c2ccc(Cl)nc2)cc1,10.0%,22.4µM*,-22.0%,10.3%,11.4%
Cc1onc(-c2ccccc2Cl)c1C(=O)NCc1nnnn1-c1ccc(F)c(F)c1,.,.,-12.0%,.,.
Cc1ccccc1-c1cncnc1NCc1cccs1,-13.9%,?,.,1.8%,-0.7%
COc1ccc(CN[C@H](C)C(=O)O)cc1,.,7.4%[13.5 µM],.,.,.
O=c1c2c3c(sc2n(CCN2CCCC2)c(=O)n1Cc1ccco1)CCCCC3,-24.5%,5.01µM*,-2.6%,12.3%,-34.1%
CC1(C(=O)NS(=O)(=O)c2ccc(F)cc2F)CCN1C(=O)c1ccccc1CCc1ccccc1 (stereo not drawn),.,.,3.9%,.,.
COc1ccc(NC(=O)c2nc3ccccc3s2)cc1,?,?,-18.8%,?,-41.0%
Cc1cc(/C=N/NC(=O)Cn2c3ccccc3c(=O)c3ccccc32)c(C)n1-c1ccc(Cl)cc1,0.4%,?,-9.0%,14.3%,-16.9%
Cc1cc(=O)[nH]c(N/N=C/c2cc(C)n(-c3ccccc3)c2C)n1,-19.3%,.,-23.0%,0.4%,?
Cc1n[nH]c(=O)nc1NCC1CCCO1 (stereo not drawn),-3.4%,?,26.7µM*,?,-11.8%
C=C(C)COc1ccc(-c2[nH]ncc2-c2ccc(OC)cc2)c(O)c1,?,.,0.3%,1.1%,11.2µM*
Cc1cc(C)c(O)c(NC(=S)NC(=O)Cc2ccccc2)c1,5.62µM*,.,-2.3%,8.4%,10µM*
Cc1ccc(C(=O)N/N=C/c2ccoc2)cc1C,?,.,-8.9%,-7.0%,12.6µM*
CN(C)c1nnc(-c2ccc(Cl)cc2)o1,4.1%,?,-0.1%,15.2%,6.2%

# Bioassay records from PubChem BioAssay.
